Inconclusive results are not listed. The source made the active and inactive calls. Calls come from the whole dose curve; as a rule, active = well fitted activation curve with a large enough effect; inconclusive = small, poorly fitted or top-dose-only effect; inactive = no such curve, though single readings can be large or run the other way.
Assay: qHTS for Activators of Parkin Expression: LOPAC Validation Assay (FLuc Reporter) (AID 720573)
Conditions: Cell line, PRKN promoter firefly luciferase reporter, vehicle wells = 0, positive control = 100%; series mostly up to 46.1 µM
Text: Parkin is an E3 ubiquitin ligase localized in the cytosol of cells expressed in many tissues, including brain, skeletal muscle, heart and liver tissues. One hour after stress induction by mitochondrial uncouplers (which mimic mitochondria damage by decreasing the mitochondrial inner membrane electrochemical gradient that is used to produce ATP), Parkin translocates from the cytosol to mitochondria in many cultured cell types, including neurons and HeLa cells. Administration of other mitochondrial poisons, such as Paraquat and azide in cells lacking mitochondrial DNA (mtDNA), induces Parkin translocation to mitochondria. […] It was proposed that Parkin (together with Pink1) mediates a mitochondrial quality control pathway to maintain organelle population fidelity by removing damaged mitochondria. Understanding the normal physiologic role of Parkin (and Pink1) may uncover novel treatment strategies for sporadic Parkinson's disease patients with mutation in these genes.
A cell based qHTS in 1536 well format was developed assess modulation of Parkin expression using a neuronal cell line that stably expresses a stably expresses a luminescent coincidence reporter (FLuc and NLuc reporters) behind the Parkin promoter. The LOPAC library is used to validate the assay for quantitative high-throughput screening. The data herein reports the signal from the FLuc reporter. An increase in this signal = activation of Parkin expression. For this assay , a positive control normalized signal increase corresponding to a high quality qHTS curve class in both luminescent channels is the desired outcome for this assay.
NIH Chemical Genomics Center [NCGC]
NIH Molecular Libraries Probe Centers Network [MLPCN]
Assay Submitter (PI): Richard Youle, National Institute of Neurological Disorders and Strokes (NINDS), NIH
[1] Narendra, D., et al., Parkin is recruited selectively to impaired mitochondria and promotes their autophagy. J Cell Biol, 2008. 183(5): p. 795-803.
[2] Suen, D.F., et al., Parkin overexpression selects against a deleterious mtDNA mutation in heteroplasmic cybrid cells. Proc Natl Acad Sci U S A, 2010. […] 11835-40.
[3] Cheng K, Inglese J. A coincedence reporter-gene system for high-throughput screening. Nat Methods. 2012: 9(10);937
Five microliters (1,500 cells/well) of the Parkin coincidence reporter cells were seeded to 1536 well assay plates (Greiner Catalog # 789173-F) and incubated at 37 C, 5% CO2 for 24 hours. Compounds (23 nL) were pinned using the Kalypsys robotic system equipped with 1536 pin head adaptor in 7-point dose response. The assay plates were incubated for additional 24 hr at 37 C, 5% CO2 followed by a volume reduction in each well to 2 uL using an automated plate washer/aspirator. Following the volume reduction,2 uL of FLuc detection reagent and plates were incubated for 10 minutes at room temperature. The FLuc luminescence signal was obtained using the PerkinElmer ViewLux plate imager and then 2 uL of NanoLuc detection reagent was added to the plates. After another 10 minute incubation, NanoLuc signal was obtained using the PerkinElmer ViewLux plate imager as before. Data from each channel was normalized to DMSO (neutral control) and the positive control compounds (100%).

Structure (SMILES)	outcome
CCCN1CCC[C@@H]2Cc3nc(N)ncc3C[C@H]21	inactive
CC[C@@H](CO)NC(=O)[C@@H]1C=C2c3cccc4[nH]cc(c34)C[C@H]2N(C)C1	inactive
C[C@@H]1O[C@@H](O[C@H]2C[C@@H](O)[C@]3(CO)[C@H]4[C@H](O)C[C@]5(C)[C@@H](C6=CC(=O)OC6)CC[C@]5(O)[C@@H]4CC[C@]3(O)C2)[C@H](O)[C@H](O)[C@H]1O	inactive
CC(CCc1ccccc1)NC(C)C(O)c1ccc(O)cc1 (centres undefined)	inactive
CCCC(C)(COC(N)=O)COC(=O)NC(C)C (centres undefined)	inactive
NCC1(CC(=O)O)CCCCC1	inactive
NCC(CC(=O)O)c1ccc(Cl)cc1 (centres undefined)	inactive
CCC1(C2=NCCN2)Cc2ccccc2O1 (centres undefined)	inactive
CN1C[C@H](CNC(=O)OCc2ccccc2)C[C@@H]2c3cccc4c3c(cn4C)C[C@H]21	inactive
Cc1cc2c(C(C)C)c(O)c(O)c(C=O)c2c(O)c1-c1c(C)cc2c(C(C)C)c(O)c(O)c(C=O)c2c1O	inactive
CC(O)(CS(=O)(=O)c1ccc(F)cc1)C(=O)Nc1ccc(C#N)c(C(F)(F)F)c1 (centres undefined)	inactive
c1ccc(C2CC2)c(OCC2=NCCN2)c1	inactive
CC(=O)[C@H]1CC[C@H]2[C@@H]3CC[C@H]4C[C@](C)(O)CC[C@]4(C)[C@H]3CC[C@]12C	inactive
NCC(O)c1ccc(O)cc1 (centres undefined)	inactive
Cc1ccc(S(=O)(=O)N[C@@H](CCCCN)C(=O)CCl)cc1	inactive
CC(=O)[C@H]1CC[C@H]2[C@@H]3CC[C@H]4C[C@H](O)CC[C@]4(C)[C@H]3C(=O)C[C@]12C	inactive
COC[C@H]1OC(=O)c2coc3c2[C@@]1(C)C1=C(C3=O)C2CCC(=O)[C@@]2(C)C[C@H]1OC(C)=O (some centres undefined)	inactive

Structure (SMILES)	outcome
CNCC(O)c1ccc(O)cc1 (centres undefined)	inactive
Cc1cccc(C)c1NC(=O)CN1CCCC1=O	inactive
COc1ccc(C(CN(C)C)C2(O)CCCCC2)cc1 (centres undefined)	inactive
C[C@]12CCC(=O)C(O)=C1CC[C@@H]1[C@@H]2CC[C@]2(C)C(=O)CC[C@@H]12	inactive
COc1ccccc1N1CCNCC1	inactive
CC(C)=CCOc1c2occc2cc2ccc(=O)oc12	inactive
O=C1NCN(c2ccccc2)C12CCN(CC1COc3ccccc3O1)CC2 (centres undefined)	inactive
C=C(C)[C@H]1Cc2c(ccc3c2O[C@@H]2COc4cc(OC)c(OC)cc4[C@@H]2C3=O)O1	inactive
Cc1cccc(C)c1NC1=NCCCS1	inactive
CCCN1CCC[C@@H]2Cc3[nH]ncc3C[C@H]21	inactive
Fc1ccc(C(OCCN2CCN(CCCc3ccccc3)CC2)c2ccc(F)cc2)cc1	inactive
CC[C@@H](CO)NC(=O)[C@@H]1C=C2c3cccc4c3c(cn4C)C[C@H]2N(C)C1	inactive
Cc1ncc(CNC(=O)N(CCCl)N=O)c(N)n1	inactive
NN=C(N)N	inactive
Nc1ccncc1	inactive
O=c1[nH]c2ccccc2n1CCCN1CCC(n2c(=O)[nH]c3cc(Cl)ccc32)CC1	inactive
c1ccc2c(c1)OCC(C1=NCCN1)O2 (centres undefined)	inactive
